# High-throughput results as filed in PubChem.
# aSyn UTR act: Activators via SNCA 5'UTR binding, MLPCN; AID 1814, 2009; activity score, % (tested at 7.5 µM), hits read low; 300,000 tested, 7.1% active; alpha-synuclein 5'UTR reporter, activators screen; in the data active means activity score below about -60%
# * hit, by the source's call. A selection follows.
SMILES,aSyn UTR act
COc1cccc(-c2nnn(CC(=O)N3CCCCC3)n2)c1,-73.7*
CCOC(=O)c1sc(=NC(=O)c2c(F)cccc2F)n(C)c1C,-103.5*
O=C(Nc1ccc(C(=O)Oc2ccccc2)c(O)c1)c1ccco1,-118.7*
COc1ccc(/C=N/N=C(\N)c2nonc2N)cc1OC,-93.3*
CCc1ccc(-c2ccc(C(=O)O)cc2)nc1,-126.1*
Cc1ccc(C(=O)Nc2scc(-c3ccccc3)c2C(=O)O)cc1,-91.8*
CCOc1ccccc1C(=O)Nc1cccc(-c2ccc(N3CCOCC3)nn2)c1,-127.2*
O=C(Cc1ccc([N+](=O)[O-])cc1)N/N=C/c1ccc([N+](=O)[O-])o1,88.7
O=C(NCc1ccccn1)c1ccc(Cn2c(=S)[nH]c3ccc(Br)cc3c2=O)cc1,40.4
O=C(c1ccc(S(=O)(=O)Cc2cc(F)ccc2F)c([N+](=O)[O-])c1)N1CCCCC1,-102.3*
COc1ccc(NC(=O)NC2CCCCC2C)cc1 (stereo unspecified),-81.0*
COc1ccc(-c2nn(-c3ccccc3)cc2CO)cc1,-86.2*
Cc1onc(NC(=O)c2ccc(Cl)cc2Cl)c1Br,-145.0*
O=C(NC(=S)Nc1ccc2c(c1)OCCO2)c1ccco1,-113.8*
CCOC(=O)c1oc2nc3c(cc2c1N)CCCC3,-107.4*
CCCC(=O)Nc1ccc(-c2nc3cc(C)c(C)cc3o2)cc1,-110.4*
O=C(Nc1ccc(NC(=O)c2ccco2)c(Cl)c1)c1ccc2c(c1)OCCO2,-76.1*
CN(C)Cc1ccccc1Sc1ccc2c(c1)CCCC2,104.3
CSc1ccc(C2Nc3ccccc3-c3cc(C)nn32)cc1 (stereo unspecified),-100.9*
Cc1ccc(Oc2ncc(CN3CCOCC3)s2)cc1,-78.4*
Cc1ccc(C(=O)C(C)OC(=O)c2ccccc2[N+](=O)[O-])cc1 (stereo unspecified),-157.7*
CC1CCCCN1C(=O)C1CC(c2ccc(F)cc2)=NO1 (stereo unspecified),-88.7*
Cc1ccc2oc(-c3ccc(NC(=O)CC(C)C)cc3)nc2c1,-76.6*
O=C(Cc1ccccc1)NC(=S)Nc1ccc2oc(-c3ccccc3)nc2c1,-105.7*
Cc1ccc(/C=C2\SC(=S)N(CCCC(=O)Nc3ccc(O)cc3)C2=O)cc1,103.6
SMILES,aSyn UTR act
Brc1ccc(Sc2cnc3ccccc3n2)cc1,-77.1*
Cc1cc2c3c(ccc(C)c3n1)N=CN2c1ccccc1,54.2
O=C(/C=C/c1ccc2ccccc2c1)c1ccoc1,-123.4*
Cc1nnc(NC(=O)c2ccc3c(c2)OCO3)s1,-150.2*
Cc1cccc2sc(NNC(=O)c3ccc(S(=O)(=O)N4CC(C)CC(C)C4)cc3)nc12 (stereo unspecified),81.5
O=[N+]([O-])c1ccccc1NCCNc1ncc(C(F)(F)F)cc1Cl,-77.0*
S=C(NCCN1CCOCC1)N/N=C/c1c2ccccc2cc2ccccc12,-74.1*
S=C(NN=C1C2CC3CC(C2)CC1C3)Nc1ccccc1,-70.0*
O=[N+]([O-])c1ccc(-c2cn3ccccc3n2)cc1,-147.8*
COc1cc2ccccc2cc1C(=O)Nc1ccc(C)cn1,-86.8*
COc1ccc(Cn2c(C3CC3)nc3ccc(NC(C)=O)cc3c2=O)cc1,-120.6*
Cc1ccc(-c2cc(C(=O)NC3CCCC3)no2)cc1,-140.6*
Cc1cc(NC(=O)c2cccc(Cl)c2)n[nH]1,-70.8*
Cn1c(-c2ccccc2)cnc1SCc1nc2ccccc2c(=O)[nH]1,-61.7*
NC(=O)c1oc2ccccc2c1NC(=O)C1COc2ccccc2O1 (stereo unspecified),-85.7*
Cc1cccc(NC(=O)/C=C/c2ccc(Cl)cc2)n1,-157.7*
O=C(Cc1ccccc1F)Nc1nc(-c2ccc(F)c(F)c2)cs1,-85.1*
COc1ccc(-c2cc(C(=O)NCC(c3ccccc3)N(C)C)c3ccccc3n2)cc1OC (stereo unspecified),-68.1*
S=c1[nH]nc(COc2ccccc2)n1/N=C/C(Cl)=C/c1ccccc1,-128.5*
O=[N+]([O-])c1cc(-c2ccc(C(=S)N3CCOCC3)o2)ccc1Cl,-72.3*
O=C(N/N=C/c1ccsc1)c1ccccn1,-91.9*
Cc1ccc(CNC(=O)C2CC(c3cccc([N+](=O)[O-])c3)=NO2)o1 (stereo unspecified),-87.8*
Oc1ccc(/C=N/NC(=S)Nc2cccnc2)cc1O,-140.6*
O=C(CCCc1cccs1)Nc1nc2c(s1)CCCC2,-171.0*
Cc1ccc(-c2nn(-c3ccccc3)cc2NC(=O)CCl)cc1,-71.1*
SMILES,aSyn UTR act
C=CCn1c(SCC(N)=O)nc2scc(-c3ccc(C)o3)c2c1=O,-84.2*
O=C(Nc1nccs1)c1ccc([N+](=O)[O-])cc1,-75.0*
CCSc1nc2c(cnn2-c2ccccc2)c(=O)n1N,-105.4*
Cc1ccc(C2(C)NC(=O)N(CC(=O)Nc3ccc(-c4nc5ccc(C)cc5s4)cc3)C2=O)cc1 (stereo unspecified),-159.8*
CSc1nc2ccc3nc(NC(=O)c4cccs4)sc3c2s1,-369.6*
N/C(=N\N=C\c1ccc([N+](=O)[O-])cc1)c1nonc1N,-154.5*
Fc1ccc(F)c(C2=NNC(=Nc3ccccc3F)SC2)c1,-109.8*
C/C(=N\NC(=O)C1COc2ccccc2O1)c1ccccn1 (stereo unspecified),98.2
COc1cccc(NC(=O)Nc2nc(SC(C)(C)C)ns2)c1,-130.1*
N#Cc1cn(-c2ccccc2)nc1-c1ccc2c(c1)OCCO2,-183.9*
Cc1ccc(S(=O)(=O)Nc2ccccc2-c2ccccc2)cc1,54.0
Cc1nnc(NC(=O)c2oc3ccccc3c2C)s1,-83.4*
CCCc1ccc(OCc2ccc(C(=O)N/N=C/c3cccnc3)o2)cc1,-143.1*
Cn1c(-c2ccc3c(c2)OCO3)cnc1NCc1ccccc1Cl,-94.5*
Cn1c(CN2CCCCC2)nc2cc(NC(=O)c3ccccc3)ccc21,-73.4*
Clc1ccc(-c2csc(N3CCC(c4ccccc4)C3)n2)cc1 (stereo unspecified),-225.9*
O=C(Nc1nnc(C2CCCO2)s1)c1cccs1 (stereo unspecified),-89.6*
Cc1cc2ncc(-c3cccc(Cl)c3)cn2n1,-117.3*
O=C(CSc1ccccc1)NCc1ccccc1,-68.5*
CCOC(=O)C1=C(Cc2ccc(C)cc2)C(=O)c2ccccc2C1=O,-65.4*
Oc1cccc(-c2nc3ccc4ccccc4c3c3c2CCC3)c1,-137.0*
COc1cccc(Nc2nc(-c3sc(N)nc3C)cs2)c1,-111.9*
O=C(Cc1nc(=O)c2ccccc2s1)Nc1ccccc1,-105.1*
O=C(CSc1ncnc2sc3c(c12)CCCC3)c1ccccc1,-76.9*
CCCCOc1ccc(C(=O)NNC(=S)NC(=O)CC)cc1,85.4
SMILES,aSyn UTR act
OC(CNCCc1ccccc1)COc1ccc(OCC(O)CNCCc2ccccc2)cc1 (stereo unspecified),107.5
O=C(c1cc2ccccc2oc1=O)N(c1ccc(Cl)cc1)C1C=CS(=O)(=O)C1 (stereo unspecified),-154.6*
COc1ccc(/C=C/C(=O)Nc2ccccc2)cc1OC,-140.3*
COc1ccc(C(=O)Nc2ccccc2C(=O)N/N=C/c2ccco2)cc1,-78.8*
N/C(=N\OC(=O)Cc1ccccc1)c1ccccn1,-76.6*
CC(=O)Oc1cccc(C(=O)Nc2ccc(NC(=O)c3cccs3)cc2)c1,-106.5*
Cc1ccsc1C(=O)N/N=C/c1ccc2c(c1)OCO2,-98.9*
O=C(COc1ccc(C(=O)c2ccccc2)cc1)NCc1ccc(F)cc1,112.5
CCC(Oc1ccccc1)C(=O)Nc1nc2ccccc2[nH]1 (stereo unspecified),-66.2*
CCN(CC)c1ccc(N=Cc2c(C)[nH]c3ccccc23)cc1,63.4
O=C(c1cc(-c2cccc(Cl)c2)on1)N1CCOCC1,-171.0*
COc1ccc(C(=O)O/N=C(\N)c2ccccc2)cc1,-82.4*
